Laboratory results reported in PubChem BioAssay AID588405 (Sanford-Burnham Center for Chemical Genomics, 2011).
About 6,200 (1.7%) of roughly 360,000 compounds were called active. Shown is part of a subset that was picked to be rich in actives. Unmarked numbers belong to inactive results.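 How the source made its calls: active means inhibition of at least 50% at 20 µM; inactive means the rest.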

Test: inhibition of PEG-3 promoter activity – cell-based, HeLa, luciferase luminescence, primary screen (AID 588405)
Settings: HeLa PEG-Prom luciferase reporter, overnight, at 20 µM, hits give high values

SMILES | inhibition
Cc1ccc(N(Cc2cc3ccccc3[nH]c2=O)C(=O)c2cccs2)cc1 | 11.2%
COc1cccc(CN(C)C(=O)CC[C@H]2O[C@@H](n3cnc4c(NC(=O)c5ccccc5)ncnc43)[C@H](O)[C@@H]2O)c1 | 4.1%
CCNC(=O)C1(C)CCCN(Cc2noc(-c3ccccc3OC)n2)C1 (configuration not stated) | 2.68%
O=C(C[C@H]1C/C=C\C[C@@H](NC(=O)OCC2c3ccccc3-c3ccccc32)C(=O)O[C@@H](c2ccccc2)CNC1=O)N[C@H](CO)Cc1ccccc1 | 67.1% (active)
CC(NC(=O)Nc1ccccc1)C(c1cccs1)N1CCN(c2ccccc2)CC1 (configuration not stated) | 66.2% (active)
OC(c1ccc(F)cc1)c1ncc(-c2cccc(C(F)(F)F)c2)[nH]1 (configuration not stated) | 25.3%
Nc1nonc1-n1nnc(C(=O)N/N=C\c2ccncc2)c1CN1CCCCC1 | 23.4%
NCCCC[C@@H]1NC(=O)[C@H](CCC(=O)O)NC(=O)c2cc([N+](=O)[O-])cc(I)c2NCC[C@@H](C(N)=O)NC1=O | 4.12%
CC1(C(=O)NS(=O)(=O)c2cccc(F)c2)CCN1C(=O)Cc1ccc(Cl)cc1Cl (configuration not stated) | -4.9%
CC1(C(=O)NS(=O)(=O)c2cccc(F)c2)CCN1C(=O)Cc1cc(F)ccc1F (configuration not stated) | 7.15%
Cc1ccc(CS(=O)(=O)c2ncc(Cl)c(C(=O)Nc3nnc(C)s3)n2)cc1 | 98.9% (active)
Cc1ccc(NC(=O)[C@H](Cc2ccccc2)NC(=O)CC[C@H]2O[C@@H](n3ccc(=O)[nH]c3=O)[C@H](O)[C@@H]2O)cc1C | 4.14%
CC(C)Nc1ncnc2c1ncn2[C@H]1CN(Cc2ccncc2)C[C@@H](CO)O1 | -7.45%
c1ccc2c(c1)CSc1sccc1C2=C1CCNCC1 | 33.5%
CC1(C(=O)O)CCCN(C(=O)/C=C/c2ccccc2)C1 (configuration not stated) | 5.91%
Cc1nn(Cc2ccccc2Cl)c(C)c1NC(=O)Cn1nc([N+](=O)[O-])c(Cl)c1C | -1.84%
COC(=O)c1ccc2nc(-c3cccc(Br)c3)c(Cc3ccc(OC)cc3C)n2c1 | -33%
Nc1ncnc2c1ncn2[C@@H]1O[C@H](C(=O)NS(=O)(=O)c2c(Cl)nc3sccn23)[C@@H](O)[C@H]1O | 8.22%
O=C(NC1CCCC1)C(c1c(F)cccc1Cl)N(C(=O)c1csnn1)C1CC1 (configuration not stated) | 16.7%
Cc1ccc(NC(=O)O/N=C/c2cccc([N+](=O)[O-])c2)cc1 | -85.8%
O=C1N[C@@H](c2ccccc2)COC(=O)[C@H](Cc2ccc(F)cc2)C/C=C\C[C@@H]1CC(=O)N(CCO)Cc1ccccc1 | 24.9%
Cc1cc2oc3ccc(NCCC4CCCN4C)cc3c(=O)c2cc1C (configuration not stated) | 103% (active)
Cc1ccc(C(=O)N2CCN(S(=O)(=O)N3CCOCC3)CC2)cc1 | 5.77%
Cc1ccsc1C(=O)OCC(=O)c1cc(C)n(CC2CCCO2)c1C (configuration not stated) | 55.9% (active)
Nc1nc(NC(=O)/C=C/c2ccccc2)nn1-c1ccccc1 | -6.78%
O=C(NCc1cccnc1)c1cc(C2CCCN(C(=O)CCCc3ccccc3)C2)on1 (configuration not stated) | -7.2%
Nc1nc2c(ncn2[C@@H]2O[C@H](CNS(=O)(=O)N3CCc4ccccc4C3)[C@@H](O)[C@H]2O)c(=O)[nH]1 | 5.67%
